Test results from the supplement of paper PMC6555819.

Each sequence was assayed on FXR:RXRa (NR concentration 270 nM, RXRa partner concentration 90 nM) (assay: PBM binding z-score (relative to random genomic background probes); higher = stronger binding; sequences stand for … in GC…GCGATTGACAGCGTAGAATGAAGG).
Summary of the method: (§1)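 Binding z-scores were set against random background probes. The data came from custom Agilent 4×180K protein-binding microarrays carrying double-stranded probes with 34-nt variable regions, incubated 1 h with ligand-free nuclear receptor dimers. Partner-specific antibodies detected binding, and scanned fluorescence was regression-normalized.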

| Sequence | PBM binding z-score |
| --- | --- |
| TGTAGTTGGTCAAAGGTCACACACTCGAAATGCG | 5.82 |
| GCGACTGGGGCACCAGCAGGTTACCATAACTTAA | -0.545 |
| CCTATTAGTTGACCATAAGGGCAACCGGAGCTCG | 0.775 |
| CCTACTGGGCCCTCAGGTCATTGATATCAACGTT | 0.913 |
| AACTCTAGGTAAAGTTCAGTGAAAGATCGATAGA | 0.741 |
| TCTATTAGTTGAAGCGCAACCGACGAGTCCGTTT | 0.428 |
| TCTATTAGTTTAAGGGCAACCGACGAGTCCGTTT | 1.36 |
| TAGCCTAGGTCAGATCGGGTCAGTATACGCTATA | 2.96 |
| GCGACTGGGGCATCAGCAGATTACCATAACTTAA | -0.359 |
| TGTCAAAGTTCAAATGTAACGTAAGTATCCACAC | 7.51 |
| ATACCAAGCTGATCGTGAGGTCGTTGATACTAAC | 0.705 |
| CCCAGTAGGTTATGGGGCATTCAGGCAACGGTGA | 0.192 |
| TAGCCGAGGTCAGATCGGGCCAGTATACGCTATA | 5.46 |
| AATACAGGGTCATCGGAGGCCAGAGTACGCACAG | 7.32 |
| CCTTACGGGTCTCGAGGTTATAGCACGACGAGCG | 0.0293 |
| CCTGCTAGGTCATAGTCAGCTAATCTACAGTATG | 3.02 |
| GCGGCTAGGTCAACTGATGGTCAGCTAAAGCTCG | 4 |
| CGTACAGGGTCAGCTAGGCCAGAGTAGGGACGGC | 5.16 |
| ATCTCAAGGTAACAAGTTCAGTGAAAGAGAGGAC | 1.2 |
| ATCTAAAGGTCGAGGTGAGTATAGAGAAAGGGAA | 4.67 |

| Sequence | PBM binding z-score |
| --- | --- |
| AGACAAAGTTCACTAGGTAACGTAAGATTCAGCT | 5.15 |
| CCTTACGGCTCACTGACAGGTTATAGCATTTGGA | 0.367 |
| CGTCAGAGTTCAAGGTAACGTAACAGAAAGCAGC | 5.49 |
| ATCTCTAGGTAACTAAGTTCAGTGAATGCCGAAC | 0.51 |
| GCGACTGCGGCAAAGCAGGTTACCATAAGGTTGG | -0.436 |
| GCTGCTAGATCAGGTTGGTCAGCTAACGGGTACG | -0.615 |
| CCTCGGAGTACAGAAGGTCAGAGCTGTCCGCTTT | 1.75 |
| TTACCAAGGTGAAGGTCTTTGATCCCTCTGTAGA | 0.557 |
| TAGCCTAGGACATTCAGGGGCCAGTATAGAAAGC | -0.499 |
| GCGACTGGGGCATTAGCAGGTTACCATAACTTAA | -0.284 |
| ATACCACGGTGATCGTGAGGTCGTTGATACTAAC | 1.06 |
| TCTGCTAGGTCAGTTGGTCAGCTTACGAGCTGCC | 0.94 |
| TCGAGTAGGTTAGTCGGGACATTCAGCCAACATA | 2.7e-05 |
| GCAGACAGGTGAAACGCAGGTAAGTCAGGGTGGC | -0.334 |
| GCAGACAGGTGAAACGCCGGTAACTCAGGGTGGC | -0.365 |
| TCATATAAGTAAATGCTAGGTGAAAGTCCGATCT | 1.12 |
| TCATATAGGTAAAGGTGATAGTCGAACGATATGA | 0.212 |
| CCTTACGGGTCAACGTTATAGCACGGGTGGTACG | 4.79 |
| TAGCCTAGGTCAGATCGGGCCAGTACACGCTATA | 2.56 |
| AGAACGAGGCCACGCTGAGTTGATAGCAGAGTAG | 0.0545 |

What follows are sequences tested on LXRa:RXRa (NR concentration 270 nM, RXRa partner concentration 90 nM) in the same assay as above.
Summary of the method: as §1

| Sequence | PBM binding z-score |
| --- | --- |
| TGTAGTTGGTCAAAGGTCACACACTCGAAATGCG | 5.9 |
| GCGACTGGGGCACCAGCAGGTTACCATAACTTAA | -0.382 |
| CCTATTAGTTGACCATAAGGGCAACCGGAGCTCG | 0.432 |
| CCTACTGGGCCCTCAGGTCATTGATATCAACGTT | 0.734 |
| AACTCTAGGTAAAGTTCAGTGAAAGATCGATAGA | 1.51 |
| TCTATTAGTTGAAGCGCAACCGACGAGTCCGTTT | 0.488 |
| TCTATTAGTTTAAGGGCAACCGACGAGTCCGTTT | 1.32 |
| TAGCCTAGGTCAGATCGGGTCAGTATACGCTATA | 2.75 |
| GCGACTGGGGCATCAGCAGATTACCATAACTTAA | -0.612 |
| TGTCAAAGTTCAAATGTAACGTAAGTATCCACAC | 6.72 |
| ATACCAAGCTGATCGTGAGGTCGTTGATACTAAC | 0.688 |
| CCCAGTAGGTTATGGGGCATTCAGGCAACGGTGA | 0.622 |
| TAGCCGAGGTCAGATCGGGCCAGTATACGCTATA | 4.26 |
| AATACAGGGTCATCGGAGGCCAGAGTACGCACAG | 6.52 |
| CCTTACGGGTCTCGAGGTTATAGCACGACGAGCG | 0.421 |
| CCTGCTAGGTCATAGTCAGCTAATCTACAGTATG | 2.11 |
| GCGGCTAGGTCAACTGATGGTCAGCTAAAGCTCG | 2.78 |
| CGTACAGGGTCAGCTAGGCCAGAGTAGGGACGGC | 2.66 |
| ATCTCAAGGTAACAAGTTCAGTGAAAGAGAGGAC | 1.29 |
| ATCTAAAGGTCGAGGTGAGTATAGAGAAAGGGAA | 4.45 |

| Sequence | PBM binding z-score |
| --- | --- |
| AGACAAAGTTCACTAGGTAACGTAAGATTCAGCT | 4.98 |
| CCTTACGGCTCACTGACAGGTTATAGCATTTGGA | 0.347 |
| CGTCAGAGTTCAAGGTAACGTAACAGAAAGCAGC | 5.11 |
| ATCTCTAGGTAACTAAGTTCAGTGAATGCCGAAC | 0.962 |
| GCGACTGCGGCAAAGCAGGTTACCATAAGGTTGG | -0.494 |
| GCTGCTAGATCAGGTTGGTCAGCTAACGGGTACG | -0.876 |
| CCTCGGAGTACAGAAGGTCAGAGCTGTCCGCTTT | 3.22 |
| TTACCAAGGTGAAGGTCTTTGATCCCTCTGTAGA | 0.55 |
| TAGCCTAGGACATTCAGGGGCCAGTATAGAAAGC | -0.54 |
| GCGACTGGGGCATTAGCAGGTTACCATAACTTAA | 0.0464 |
| ATACCACGGTGATCGTGAGGTCGTTGATACTAAC | 0.834 |
| TCTGCTAGGTCAGTTGGTCAGCTTACGAGCTGCC | 0.456 |
| TCGAGTAGGTTAGTCGGGACATTCAGCCAACATA | 0.0232 |
| GCAGACAGGTGAAACGCAGGTAAGTCAGGGTGGC | -0.134 |
| GCAGACAGGTGAAACGCCGGTAACTCAGGGTGGC | -0.144 |
| TCATATAAGTAAATGCTAGGTGAAAGTCCGATCT | 1.03 |
| TCATATAGGTAAAGGTGATAGTCGAACGATATGA | 0.601 |
| CCTTACGGGTCAACGTTATAGCACGGGTGGTACG | 3.47 |
| TAGCCTAGGTCAGATCGGGCCAGTACACGCTATA | 1.36 |
| AGAACGAGGCCACGCTGAGTTGATAGCAGAGTAG | -0.515 |
